U2OS ROS induce: raises reactive oxygen species in U2OS cancer cells | U2OS ROS induction, H2DCF-DA fluorescence | ROS induction (% of piperlongumine), % at 10 µM | 46,000 compounds, 2% hits; in the data active = ROS induction above about 79%, passing the limit was not always enough;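 also: 0% = DMSO vehicle median and 100% = reference compound median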
An asterisk follows results filed as active. The full list was thinned out, with hits kept by preference.

SMILES | U2OS ROS induce
C[C@H]1CN([C@@H](C)CO)C(=O)c2cc(NC(=O)Nc3ccc4c(c3)OCO4)ccc2O[C@H]1CN(C)C(=O)Nc1ccc(F)cc1 | 86*
O=C(CCN1CCN(c2ccccc2)CC1)c1ccc2ccccc2c1 | 15
CC1(C)OC2C(CO)OC(n3cnc4c(=O)[nH]cnc43)C2O1 (configuration not stated) | 33
Cc1ccc(S(=O)(=O)N(C)C[C@@H]2Oc3ccc(NS(=O)(=O)c4ccc(Cl)cc4)cc3CC(=O)N([C@@H](C)CO)C[C@@H]2C)cc1 | 14
Cc1noc(C)c1NC(=O)Nc1ccc2c(c1)CC(=O)N([C@@H](C)CO)C[C@H](C)[C@H](CN(C)S(=O)(=O)c1cccs1)O2 | 12
C[C@H]1CN([C@@H](C)CO)C(=O)Cc2cc(NC(=O)Cc3ccccc3)ccc2O[C@@H]1CN(C)CC1CCCCC1 | 108*
CCN1/C(=C/C2=CC(=O)CC(C)(C)C2)Sc2ccccc21 | 164*
CCCCN1C(C)=NC(C(F)(F)F)(C(F)(F)F)C2=C1CC(C)(C)CC2=O | 120*
O=C(CN1N=C(c2ccccc2)CCC1=O)NC1CC1 | -1
CCN(CC)C(=O)c1cccc(C(=O)N(CC)CC)c1 | -10
COc1ccc(CN(C)C[C@H]2Oc3ccc(NC(=O)C4CC4)cc3CC(=O)N([C@@H](C)CO)C[C@@H]2C)cc1 | 5
O=C(CSc1ccc(-c2ccncc2)nn1)NC1CCCC1 | -6
CCc1nn(C(CC)C(=O)NC2CCCC2)c(=O)c2cc3oc(C)cc3n12 (configuration not stated) | 0
COc1cccc(NC(=S)N(Cc2ccccc2)Cc2ccc(C)o2)c1 | 3
CCN(CC(=O)Nc1ccccc1)S(=O)(=O)c1ccc(Cl)cc1 | -3
Cc1cc(C(F)(F)F)c2c(-c3ccccc3)nn(-c3ccccc3)c2n1 | 13
COc1cc2c(cc1OC)CN(C(=O)[C@H]1[C@@H]3C(=O)O[C@@H](c4ccccc4)[C@@H](c4ccccc4)N3[C@@H](c3ccccc3OCCO)[C@]13C(=O)Nc1ccc(C#CC4(O)CCCCCC4)cc13)CC2 | 96*
NC(=O)COc1ccc(Cl)cc1 | -7
O=C1O[C@@H](c2ccccc2)[C@@H](c2ccccc2)N2[C@@H](c3ccc(OCCO)cc3)[C@]3(C(=O)Nc4ccc(C#CC5=CCCCC5)cc43)[C@@H](C(=O)O)[C@H]12 | 159*
C[C@@H]1CN([C@H](C)CO)C(=O)Cc2cc(NS(=O)(=O)c3cn(C)cn3)ccc2O[C@H]1CN(C)Cc1ccccc1 | 1
C[C@@H]1CN([C@H](C)CO)C(=O)c2cccc(NC(=O)c3ccc(-c4nccs4)cc3)c2O[C@H]1CN(C)Cc1ccc(C(=O)O)cc1 | 8
C[C@@H]1CN([C@@H](C)CO)C(=O)c2cccc(NC(=O)CCCCCC(=O)Nc3ccccc3N)c2O[C@H]1CN(C)Cc1ccccc1 | 53
COc1ccc(C#Cc2cnc3c(c2)C(=O)N([C@H](C)CO)C[C@H](C)[C@H](CN(C)C(=O)Nc2c(C)noc2C)O3)cc1OC | 24
C=C1C(=O)O[C@@H]2/C=C(/CO)CC/C=C(/C)C[C@H](OC(=O)C(C)CO)[C@@H]12 (some centres not stated) | 154*
COc1ccc(-c2ccc(=O)n(CC(=O)N(C)c3ccccc3)n2)cc1 | -8
SMILES | U2OS ROS induce
CCC(Sc1nncn2c1cc1oc(C)cc12)C(=O)NCc1ccc(C)cc1 (configuration not stated) | -7
CC1(C)CC(=O)C2=C(C1)N(Cc1ccco1)C(=O)NC2(C(F)(F)F)C(F)(F)F | 3
C[C@H](CO)N1C[C@H](C)[C@H](CN(C)Cc2ccc(C(=O)Nc3ccccc3N)cc2)Oc2ccc(NC(=O)Cc3cn(C)c4ccccc34)cc2CC1=O | 23
O=C(CSc1nnnn1-c1ccccc1)Nc1cc(Cl)c(Cl)cc1Cl | -12
COc1ccc(-c2c(C)nn3c(N4CCC(C)CC4)cc(C)nc23)cc1OC | 93*
CCOc1cccc2c1Oc1nc(-c3ccccc3)nc(SCC(=O)N(CC)CC)c1C2 | 35
COc1ccc(C2c3ccsc3CCN2S(=O)(=O)c2ccc(Cl)cc2)cc1 (configuration not stated) | 4
COCCOC(=O)N1C(=O)[C@@]2(c3cc(C#CCNC(N)=O)ccc31)[C@H](C(=O)N1CCc3cc(OC)c(OC)cc3C1)[C@H]1C(=O)O[C@H](c3ccccc3)[C@H](c3ccccc3)N1[C@@H]2c1ccccc1OCCO | 0
CCC(C)S(=O)(=O)c1oc(-c2ccc(C)cc2)nc1S(=O)(=O)c1ccccc1 (configuration not stated) | 219*
Cc1ccccc1N1C(=O)NC(=O)/C(=C\c2cn(CC(=O)N3CCOCC3)c3ccccc23)C1=O | 117*
O=C(NCC1CCCN2CCCCC12)c1cccc(Br)c1 (configuration not stated) | -5
Cc1ccc2nc3c(c(C(=O)O)c2c1)CC(C(C)(C)C)CC3 (configuration not stated) | -15
C[C@H]1CN([C@@H](C)CO)C(=O)c2cccc(NC(=O)c3ccc(-c4nccs4)cc3)c2O[C@H]1CN(C)S(=O)(=O)c1cccs1 | 83*
Cc1ccccc1-c1nc2cc(NC(=O)c3cccc(F)c3)ccc2o1 | 20
COC(=O)c1cn(C(=O)CCc2ccccc2)c2ccccc12 | 30
C[C@@H]1CCCCO[C@@H](CN(C)C(=O)Nc2cccc3ccccc23)[C@@H](C)CN([C@H](C)CO)C(=O)c2cc(NC(=O)C3CCCCC3)ccc2O1 | 134*
C[C@@H]1CN([C@H](C)CO)C(=O)c2cc(NC(=O)Cc3cn(C)c4ccccc34)ccc2O[C@H]1CN(C)Cc1ccc(C(=O)O)cc1 | -13
COC(=O)c1ccc(O)c(/C=N/N(CCO)C2=NS(=O)(=O)c3ccccc32)c1 | 17
CC1CC(C)CN(CCCNC(=O)Cn2c3ccccc3c3cn[nH]c(=O)c32)C1 (configuration not stated) | -2
CCOC(=O)c1sc2nc(SCC(=O)C(C)(C)C)n(N)c(=O)c2c1C | -4
C[C@@H]1CN([C@@H](C)CO)C(=O)c2cc(NC(=O)Cc3cn(C)c4ccccc34)ccc2O[C@@H]1CN(C)Cc1ccncc1 | 12
COc1ccc(CN(C)C[C@H]2Oc3c(NC(=O)Nc4ccc(OC)cc4)cccc3C(=O)N([C@H](C)CO)C[C@@H]2C)cc1 | 13
Cc1noc(C)c1NC(=O)Nc1cccc2c1O[C@@H](CN(C)Cc1ccc(Oc3ccccc3)cc1)[C@@H](C)CN([C@@H](C)CO)C2=O | 0

Screening data: PubChem BioAssay, Broad Institute
